Among the data in PubChem BioAssay (EPA / NIEHS) are outcome and AC50 values, retold here.

Where “and” joins values, the source holds several entries; their conditions need not be identical. Equal values may be shown once. Where a structure was tested more than once in an assay, its records may differ in their call. Calls of active or inactive are those of the source. Rule for the calls: active = hit-call score of the fitted dose curve at least 0.9, where 1 is the maximum; inactive = score below 0.9.

Read-out in experiment [1]: Monokine induced gamma interferon (MIG), CXCL9 (gene 4283)
Nature of the experiment: BSK_KF3CT_MIG: BioMAP Diversity Plus: KF3CT Assay for Monokine induced gamma interferon (MIG) Biomarker Activity (AID 2284248). As to conditions: primary human keratinocytes with fibroblasts. The procedure, abridged: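 Human keratinocyte plus foreskin fibroblast primary co-culture dosed with test chemical for 24 h; MIG level measured by ELISA and fitted in the positive direction against DMSO as baseline.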

Read-out in experiment [2]: Collagen I, COL1A1 (gene 1277)
The experiment can be described thus: BSK_hDFCGF_CollagenI: BioMAP Diversity Plus: hDFCGF Assay for Collagen I Biomarker Activity (AID 2284250). As to conditions: primary human foreskin fibroblasts. The procedure, abridged:
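Readout: Collagen I by ELISA after 24 h compound treatment of primary human foreskin fibroblasts. Endpoint analysed for increases relative to DMSO; total protein by SRB in parallel wells flagged cytotoxicity.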

Read-out in experiment [3]: Interferon-inducible T-cell alpha chemoattractant (ITAC), CXCL11 (gene 6373)
Nature of the experiment: BSK_hDFCGF_ITAC: BioMAP Diversity Plus: hDFCGF Assay for Interferon-inducible T-cell alpha chemoattractant (ITAC) Biomarker Activity (AID 2284251). As to conditions: primary human foreskin fibroblasts. The procedure, abridged: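 I-TAC levels were read by ELISA on human dermal foreskin fibroblast primary cultures 24 h after dosing, analysed against DMSO in the positive direction. Cytotoxicity was assessed alongside by sulforhodamine B total-protein staining.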

Read-out in experiment [4]: Plasminogen activator inhibitor-1 (PAI1), SERPINE1 (gene 5054)
The experiment can be described thus: BSK_KF3CT_PAI1: BioMAP Diversity Plus: KF3CT Assay for Plasminogen activator inhibitor-1 (PAI1) Biomarker Activity (AID 2284252). As to conditions: primary human keratinocytes with fibroblasts. The procedure, abridged: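 In this co-culture of primary human keratinocytes and foreskin fibroblasts, PAI-1 was measured by ELISA at 24 h and fitted upward from DMSO.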

Read-out in experiment [5]: Interleukin-8 (IL8), CXCL8 (gene 3576)
The experiment can be described thus: BSK_KF3CT_IL8: BioMAP Diversity Plus: KF3CT Assay for Interleukin-8 (IL8) Biomarker Activity (AID 2284254). The conditions noted are these: primary human keratinocytes with fibroblasts. The procedure, abridged: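 Human primary keratinocyte plus foreskin fibroblast co-culture dosed with test chemicals; IL-8 measured by ELISA 24 h after dosing. Activity fitted in the positive direction relative to DMSO negative control.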

Read-out in experiment [6]: Plasminogen activator inhibitor-1 (PAI1), SERPINE1 (gene 5054)
The experiment can be described thus: BSK_MyoF_PAI1: BioMAP Diversity Plus: MyoF Assay for Plasminogen activator inhibitor-1 (PAI1) Biomarker Activity (AID 2284256).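 For outcome: PAI-1 protein level measured by ELISA in fibroblast cultures.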 As to conditions: primary human lung fibroblasts. The method, boiled down:
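ELISA read-out of PAI-1 from primary human lung fibroblast cultures 24 h after dosing; gain-of-signal fit versus DMSO control.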

Read-out in experiment [7]: Interleukin-8 (IL8), CXCL8 (gene 3576)
The experiment can be described thus: BSK_MyoF_IL8: BioMAP Diversity Plus: MyoF Assay for Interleukin-8 (IL8) Biomarker Activity (AID 2284261). As to conditions: primary human lung fibroblasts. The method, boiled down: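 ELISA read-out of IL-8 from primary human lung fibroblasts, 24 h post-dose; positive-direction curve fitting relative to DMSO vehicle baseline.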

Read-out in the next experiment: Decorin, DCN (gene 1634)
Nature of the experiment: BSK_MyoF_Decorin: BioMAP Diversity Plus: MyoF Assay for Decorin Biomarker Activity (AID 2284265). The conditions noted are these: primary human lung fibroblasts. The method, boiled down:
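Human lung fibroblasts in the MyoF system were exposed to compound for 24 h, after which decorin was quantified by ELISA. Activity was fitted in the positive direction relative to DMSO negative control.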

Experiment [8] can be described thus: BSK_MyoF_SRB: Viability Assessment in the BioMAP Diversity Plus: MyoF Assay (AID 2284267).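 Note: total protein by SRB absorbance in parallel cultures as cytotoxicity measure.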 As to conditions: primary human lung fibroblasts. The method, boiled down: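 In this viability endpoint, fibroblasts from human lung are treated for 24 h, TCA-fixed, SRB-stained (0.1%) and read at 560 nm. Gain of signal relative to DMSO defines activity.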
Read-out in experiment [9]: Vascular cell adhesion molecule 1 (VCAM1), VCAM1 (gene 7412)
Nature of the experiment: BSK_BF4T_VCAM1: BioMAP Diversity Plus: BF4T Assay for Vascular cell adhesion molecule 1 (VCAM1) Biomarker Activity (AID 2284249). The conditions noted are these: primary human bronchial epithelial cells with fibroblasts. The procedure, abridged: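 Cell-surface VCAM-1 quantified by ELISA after 24 h chemical exposure of human bronchial epithelial/dermal fibroblast co-cultures, with SRB staining in parallel wells for cytotoxicity; DMSO baseline, positive-direction fitting.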

Read-out in experiment [10]: Monocyte Chemoattractant Protein-1 (MCP1), CCL2 (gene 6347)
Nature of the experiment: BSK_IMphg_MCP1: BioMAP Diversity Plus: IMphg Assay for Monocyte Chemoattractant Protein-1 (MCP1) Biomarker Activity (AID 2284253). The conditions noted are these: primary human endothelial cells with macrophages. The procedure, abridged:
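ELISA readout of MCP-1 at 24 hours in IMphg co-cultures of venular endothelial cells and macrophages, normalised to DMSO; parallel cultures stained with sulforhodamine B for overt cytotoxicity.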

Read-out in experiment [11]: Macrophage Inflammatory Protein-1 Alpha (MIP1a), CCL3 (gene 6348)
Nature of the experiment: BSK_IMphg_MIP1a: BioMAP Diversity Plus: IMphg Assay for Macrophage Inflammatory Protein-1 Alpha (MIP1a) Biomarker Activity (AID 2284255). The conditions noted are these: primary human endothelial cells with macrophages. The method, boiled down:
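MIP-1a protein levels were quantified by ELISA after 24 h treatment of human endothelial cell–macrophage co-cultures, compared with DMSO. Parallel cultures were fixed with TCA and stained with 0.1% SRB to gauge overt cytotoxicity.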

Read-out in a further experiment: CD69, CD69 (gene 969)
The experiment can be described thus: BSK_IMphg_CD69: BioMAP Diversity Plus: IMphg Assay for CD69 Biomarker Activity (AID 2284257). The conditions noted are these: primary human endothelial cells with macrophages. The procedure, abridged:
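Readout is ELISA for CD69 in primary human venular endothelial cell/macrophage co-culture, taken at 24 h post-dosing. SRB staining of parallel cultures gauged overt cytotoxicity; signal increase versus DMSO defined activity.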

Read-out in experiment [12]: Eotaxin 3, CCL26 (gene 10344)
The experiment can be described thus: BSK_BF4T_Eotaxin3: BioMAP Diversity Plus: BF4T Assay for Eotaxin 3 Biomarker Activity (AID 2284258). As to conditions: primary human bronchial epithelial cells with fibroblasts. The method, boiled down: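 ELISA measurement of Eotaxin-3 after 24 h chemical exposure in a bronchial epithelial/dermal fibroblast co-culture, with DMSO as baseline. Parallel SRB staining (0.1% SRB after 10% TCA fixation, 560 nm) flagged overt cytotoxicity.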

Read-out in experiment [13]: Monocyte Chemoattractant Protein-1 (MCP1), CCL2 (gene 6347)
The experiment can be described thus: BSK_BF4T_MCP1: BioMAP Diversity Plus: BF4T Assay for Monocyte Chemoattractant Protein-1 (MCP1) Biomarker Activity (AID 2284259). The conditions noted are these: primary human bronchial epithelial cells with fibroblasts. The method, boiled down:
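MCP-1 ELISA readout taken 24 h after dosing in the BF4T system (bronchial epithelial cells plus dermal fibroblasts). Parallel SRB total-protein staining flagged cytotoxicity; DMSO served as baseline, positive fitting direction.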

Read-out in experiment [14]: Intercellular Adhesion Molecule 1 (ICAM1), ICAM1 (gene 3383)
The experiment can be described thus: BSK_BF4T_ICAM1: BioMAP Diversity Plus: BF4T Assay for Intercellular Adhesion Molecule 1 (ICAM1) Biomarker Activity (AID 2284260). The conditions noted are these: primary human bronchial epithelial cells with fibroblasts. The method, boiled down:
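ICAM-1 levels measured by ELISA after 24 h chemical treatment of bronchial epithelial cell/dermal fibroblast co-cultures, read against DMSO baseline. Overt cytotoxicity checked in parallel cultures by sulforhodamine B staining.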

Read-out in the next experiment: CD90, THY1 (gene 7070)
The experiment can be described thus: BSK_BF4T_CD90: BioMAP Diversity Plus: BF4T Assay for CD90 Biomarker Activity (AID 2284262). The conditions noted are these: primary human bronchial epithelial cells with fibroblasts. The method, boiled down:
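CD90 levels by ELISA after 24 h treatment of human bronchial epithelial cell/dermal fibroblast cultures, analysed versus DMSO. Overt cytotoxicity checked in parallel cultures by sulforhodamine B staining.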

Read-out in experiment [15]: Interleukin-8 (IL8), CXCL8 (gene 3576)
The experiment can be described thus: BSK_BF4T_IL8: BioMAP Diversity Plus: BF4T Assay for Interleukin-8 (IL8) Biomarker Activity (AID 2284263). The conditions noted are these: primary human bronchial epithelial cells with fibroblasts. The method, boiled down:
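Human bronchial epithelial cells with dermal fibroblasts co-culture; IL-8 measured by ELISA 24 hours after dosing, fitted vs DMSO. Cytotoxicity tracked in parallel cultures by SRB total-protein staining.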

Read-out in experiment [16]: Interleukin-1 alpha (IL1a), IL1A (gene 3552)
The experiment can be described thus: BSK_BF4T_IL1a: BioMAP Diversity Plus: BF4T Assay for Interleukin-1 alpha (IL1a) Biomarker Activity (AID 2284264). The conditions noted are these: primary human bronchial epithelial cells with fibroblasts. The method, boiled down: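 ELISA read-out of IL-1α from bronchial epithelial cell/dermal fibroblast co-cultures 24 h after compound addition. Increases scored against DMSO negative control. Cytotoxicity monitored by sulforhodamine B staining of parallel cultures.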

Read-out in another experiment: KRT18 (gene 3875)
The experiment can be described thus: BSK_BF4T_Keratin818: BioMAP Diversity Plus: BF4T Assay for Keratin 818 Biomarker Activity (AID 2284266). The conditions noted are these: primary human bronchial epithelial cells with fibroblasts. The method, boiled down: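 Keratin 8/18 levels quantified by ELISA after 24 h chemical treatment of bronchial epithelial cell/dermal fibroblast co-cultures, fitted in positive direction relative to DMSO. Parallel SRB staining tracks overt cytotoxicity.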

As for `Oc1ccccc1Cc1ccccc1O`, the result in experiment [1], in [2], in experiment [3], in experiment [4] and in experiment [5] was inactive.

Regarding `CCCC(C)C(=O)OCC` (stereo unspecified), the result in experiment [1], in experiment [2], in experiment [3], in [4] and in [5] was inactive.

On to `CCOC(=O)/C=C\C(=O)OCC`, for which the outcome in experiment [6] is “inactive”; in experiment [7], “inactive”; in the experiment with Decorin, DCN (gene 1634) it was “inactive”; in experiment [8], “inactive”.

For `C=CC(=O)OCC(C)OCC(C)OCC(C)OC(=O)C=C` (stereo unspecified), the AC50 in experiment [6] was 30.9 µM (active); with Decorin, DCN (gene 1634), 20 µM (active); in [8], 33.2 µM (active). For the same compound, the result in experiment [7] was inactive.

Consider `CCC1(C)C(=O)N(Cl)C(=O)N1Cl` (stereo unspecified), for which the outcome is “inactive” in [6]; “inactive” in [7]; “inactive” with Decorin, DCN (gene 1634); “inactive” in experiment [8].

For the compound `COc1ccc(C(=O)/C(Br)=C\C(=O)O)cc1`, the outcome in experiment [6] is “inactive”; in [7], “inactive”; in the experiment with Decorin, DCN (gene 1634), “inactive”; in experiment [8], “inactive”. Besides, the concentration at half-maximal activity (AC50) in experiment [7] was 3.97 µM (active).

Consider `CCCCC1C(=O)N(c2ccccc2)N(c2ccccc2)C1=O`, for which the outcome was “inactive” in experiment [6]; “inactive” in experiment [7]; “inactive” in the experiment with Decorin, DCN (gene 1634); “inactive” in experiment [8].

`c1ccc(Nc2cccc3ccccc23)cc1`: the half-maximal activity concentration (AC50) in [1] was 38.9 µM (active) and 33.8 µM (active); in experiment [2] it was 14.3 µM (active); in experiment [3] it was 30.1 µM (active) and 30.3 µM (active); in [4] it was 27.4 µM (active) and 26.5 µM (active); in experiment [5] it was 31.6 µM (active) and 29.4 µM (active). Moreover, the outcome in experiment [2] was inactive.

Regarding `C[N+](C)(C)CCCNS(=O)(=O)C(F)(F)C(F)(F)C(F)(F)C(F)(F)C(F)(F)C(F)(F)C(F)(F)C(F)(F)F`, the result in experiment [1], in [9], in experiment [2], in experiment [4], in experiment [10] and in experiment [5] was inactive. For the same compound, the outcome in experiment [6] was “inactive”; in the experiment with CD69, CD69 (gene 969) it was “inactive”; in [12], “inactive”; in experiment [13] it was “inactive”; in [14], “inactive”; in [7], “inactive”. Also, the outcome in the experiment with CD90, THY1 (gene 7070) was “inactive”; in [15], “inactive”; in [16], “inactive”. The AC50 is 47.1 µM (active) and 49.6 µM (active) in experiment [3]; 46.1 µM (active) in experiment [4]; 50.5 µM (active) and 56.9 µM (active) in experiment [11]; 21.9 µM (active) in experiment [6]; 8.01 µM (active) with CD69, CD69 (gene 969); 30 µM (active) in [16]. Besides, the half-maximal activity concentration (AC50) was 9.66 µM (active) and 11.2 µM (active) in the experiment with Decorin, DCN (gene 1634); 26.5 µM (active) and 5.95 µM (active) in the experiment with KRT18 (gene 3875); 37.6 µM (active) and 38.7 µM (active) in experiment [8].

Usually AC50 stands for the midpoint of the concentration-response curve, whichever way the signal moves.
